# Measurements: PubChem BioAssay
# Activity calls are given as the source filed them.
# Assays:
# [1] = tested on: PRMT1 (protein arginine N-methyltransferase 1); assay: PRMT1 binders on small-molecule microarrays, primary screen, biochemical, small-molecule microarray, 635 nm fluorescence (AID 1088); details: small-molecule microarray binding, higher = more signal;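 further: binding of Prmt1 protein to compounds spotted on small-molecule microarray slides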
# [2] = yeast growth modulation, basal conditions, primary screen, YJM789 clinical isolate, OD600, 24 h (AID 1089);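 further: growth of clinical yeast isolate S. cerevisiae YJM 789 seeded 1000 cells per well; test concentration not given here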; details: S. cerevisiae YJM789 growth, higher = more signal, called active from +8 up or from −8 down
# [3] = fission yeast growth modulation, primary screen, strain 972, OD600, 24 h, no modulator (AID 1090);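 further: basal condition with compound alone and no growth modifier present; test concentration not given here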; details: S. pombe 972 growth, higher = more signal, called active from +8 up or from −8 down
# [4] = S. cerevisiae growth modulation with rapamycin, primary screen, strain BY4716, OD600, 96 h (AID 1091); details: higher = more signal, called active from +8 up or from −8 down; further: test concentration not given here
# [5] = target: Torsin-1A-interacting protein 2 (Homo sapiens) (UniProt Q8NFQ8); assay: LULL1 binders on small-molecule microarray, primary screen, cell lysate, human LULL1 lysate, 635/667 nm fluorescence (AID 1092); details: hLULL1 lysate binding, 635 nm fluorescence, higher = more signal;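 further: probe is lysate of COS7 cells overexpressing human LULL1; score merges per-feature 667 nm fluorescence with signal-to-noise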
# Torsin-1A-interacting protein 2 (Homo sapiens), sequence (Q8NFQ8 whole entry, looked up): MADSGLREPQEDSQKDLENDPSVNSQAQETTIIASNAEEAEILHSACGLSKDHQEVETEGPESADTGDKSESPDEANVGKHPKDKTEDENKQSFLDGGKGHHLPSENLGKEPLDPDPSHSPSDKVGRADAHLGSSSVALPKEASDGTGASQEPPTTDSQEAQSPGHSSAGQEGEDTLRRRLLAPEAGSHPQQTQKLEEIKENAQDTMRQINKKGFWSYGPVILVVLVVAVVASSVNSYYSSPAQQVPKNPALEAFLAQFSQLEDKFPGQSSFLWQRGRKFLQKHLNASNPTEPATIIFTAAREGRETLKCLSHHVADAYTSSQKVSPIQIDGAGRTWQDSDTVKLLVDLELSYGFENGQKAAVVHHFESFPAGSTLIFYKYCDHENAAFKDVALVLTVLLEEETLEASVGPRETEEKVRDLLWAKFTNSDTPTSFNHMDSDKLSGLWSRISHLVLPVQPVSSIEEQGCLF
# [6] = E. coli growth modulation, two-sided OD650, primary screen, E. coli filamentation project, strain DRC41, 24 h (AID 1093); details: OD650, 24 h, higher = more signal, called active from +8 up or from −8 down;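 further: MC1000 strain lacking acrAB efflux and sulA so SOS filamentation is blocked; test concentration not given here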
# [7] = small-molecule microarray binders of probe aLefty2, primary screen, biochemical, biotinylated probe, 635/667 nm fluorescence (AID 1094); details: higher = more signal;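 further: score merges spot fluorescence near 667 nm with spot signal-to-noise ratio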
# [8] = tested on: Noggin (protein binding on small-molecule microarray); assay: Noggin binders on small-molecule microarray, primary screen, biochemical, 635/667 nm fluorescence (AID 1095); details: 635 nm fluorescence, higher = more signal;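 further: score merges 667 nm feature fluorescence with signal to noise over triplicate slides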
# [9] = target: Neurogenic locus notch homolog protein 3 (Homo sapiens) (UniProt Q9UM47); assay: NOTCH3 binders on small-molecule microarray, primary screen, biochemical, 635/667 nm fluorescence (AID 1096); details: NOTCH3 binding, 635 nm fluorescence, higher = more signal
# Neurogenic locus notch homolog protein 3 (Homo sapiens), sequence (Q9UM47 whole entry, looked up): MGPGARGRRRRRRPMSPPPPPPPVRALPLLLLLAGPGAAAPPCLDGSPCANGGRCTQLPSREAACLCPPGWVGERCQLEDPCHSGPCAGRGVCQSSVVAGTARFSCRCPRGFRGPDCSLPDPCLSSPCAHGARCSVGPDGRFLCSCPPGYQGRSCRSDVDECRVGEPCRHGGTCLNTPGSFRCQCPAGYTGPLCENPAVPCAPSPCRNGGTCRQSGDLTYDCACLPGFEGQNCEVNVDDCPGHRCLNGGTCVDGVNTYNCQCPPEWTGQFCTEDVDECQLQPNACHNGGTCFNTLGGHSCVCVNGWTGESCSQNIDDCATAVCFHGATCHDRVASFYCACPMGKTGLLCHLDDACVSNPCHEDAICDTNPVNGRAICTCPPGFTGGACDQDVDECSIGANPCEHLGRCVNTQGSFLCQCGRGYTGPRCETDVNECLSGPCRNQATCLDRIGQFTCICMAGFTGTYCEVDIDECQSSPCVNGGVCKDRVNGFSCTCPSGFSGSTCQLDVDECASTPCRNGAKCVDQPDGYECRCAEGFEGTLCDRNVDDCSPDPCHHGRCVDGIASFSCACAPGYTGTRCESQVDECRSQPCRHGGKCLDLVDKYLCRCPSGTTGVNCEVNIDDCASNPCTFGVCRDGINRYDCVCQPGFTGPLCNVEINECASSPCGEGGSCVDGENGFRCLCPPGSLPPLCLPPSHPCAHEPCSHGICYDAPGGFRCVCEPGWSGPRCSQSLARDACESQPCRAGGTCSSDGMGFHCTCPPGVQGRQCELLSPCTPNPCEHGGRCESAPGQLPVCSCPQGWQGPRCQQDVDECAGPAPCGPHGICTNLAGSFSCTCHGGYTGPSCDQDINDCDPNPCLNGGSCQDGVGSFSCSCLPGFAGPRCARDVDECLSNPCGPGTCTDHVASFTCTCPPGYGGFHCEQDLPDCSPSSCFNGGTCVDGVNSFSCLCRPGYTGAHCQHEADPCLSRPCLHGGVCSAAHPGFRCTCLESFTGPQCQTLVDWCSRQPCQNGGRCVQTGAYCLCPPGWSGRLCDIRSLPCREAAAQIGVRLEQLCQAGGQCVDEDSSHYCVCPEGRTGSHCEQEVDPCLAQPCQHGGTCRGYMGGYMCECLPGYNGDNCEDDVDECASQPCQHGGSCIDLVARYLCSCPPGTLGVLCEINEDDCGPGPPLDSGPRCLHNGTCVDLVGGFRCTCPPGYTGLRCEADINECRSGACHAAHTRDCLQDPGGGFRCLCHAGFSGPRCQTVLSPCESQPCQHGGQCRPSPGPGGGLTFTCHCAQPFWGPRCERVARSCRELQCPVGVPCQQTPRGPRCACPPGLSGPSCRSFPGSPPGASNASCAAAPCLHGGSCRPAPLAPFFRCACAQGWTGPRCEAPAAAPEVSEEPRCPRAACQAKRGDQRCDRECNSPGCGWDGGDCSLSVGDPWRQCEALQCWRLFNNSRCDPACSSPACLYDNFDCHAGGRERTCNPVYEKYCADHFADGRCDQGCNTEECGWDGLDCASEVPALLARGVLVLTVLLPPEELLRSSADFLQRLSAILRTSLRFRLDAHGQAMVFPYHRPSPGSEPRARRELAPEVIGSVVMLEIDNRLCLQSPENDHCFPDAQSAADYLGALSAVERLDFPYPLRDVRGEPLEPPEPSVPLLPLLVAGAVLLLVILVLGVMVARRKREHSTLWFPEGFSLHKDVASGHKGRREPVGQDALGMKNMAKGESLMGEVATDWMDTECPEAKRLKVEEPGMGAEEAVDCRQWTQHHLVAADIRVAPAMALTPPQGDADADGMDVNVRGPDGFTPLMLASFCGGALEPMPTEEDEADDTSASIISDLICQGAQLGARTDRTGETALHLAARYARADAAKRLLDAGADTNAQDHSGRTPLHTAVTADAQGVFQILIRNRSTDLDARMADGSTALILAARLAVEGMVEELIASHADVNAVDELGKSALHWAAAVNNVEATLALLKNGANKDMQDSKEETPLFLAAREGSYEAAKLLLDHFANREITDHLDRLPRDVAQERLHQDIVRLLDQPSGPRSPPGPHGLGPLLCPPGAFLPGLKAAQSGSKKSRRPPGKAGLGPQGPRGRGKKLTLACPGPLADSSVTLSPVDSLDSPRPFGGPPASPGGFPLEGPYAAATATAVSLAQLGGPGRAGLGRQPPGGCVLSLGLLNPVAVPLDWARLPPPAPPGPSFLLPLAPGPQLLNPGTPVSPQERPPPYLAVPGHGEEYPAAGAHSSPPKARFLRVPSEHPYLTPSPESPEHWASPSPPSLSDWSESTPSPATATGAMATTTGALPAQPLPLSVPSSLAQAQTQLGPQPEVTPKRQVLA
# [10] = small-molecule microarray binders of probe aEGFR, primary screen, biochemical, biotinylated probe, 635/667 nm fluorescence (AID 1097); details: higher = more signal;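 further: probe is a biotinylated anti-EGFR antibody binding compounds printed on slides; score combines fluorescence near 667 nm and signal to noise of each spot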
SMILES,composite z-score [1],z-score [2],z-score [3],z-score [4],composite z-score [5],z-score [6],composite z-score [7],composite z-score [8],composite z-score [9],composite z-score [10]
COc1cc(NN2C(C(O)c3ccc(I)cc3)C=CC3C(=O)N(C)C(=O)C32)cc(OC)c1OC (stereo not given),0.0146,0.896 (inactive),0.605 (inactive),0.0514 (inactive),2.75,0.202 (inactive),0.0283,-0.131,-0.325,0.113
CN(C)C(=O)[C@@]1(CCS(=O)(=O)c2ccccc2)N=C(c2ccc(OCCCO)cc2)O[C@H]1c1ccccc1CN=[N+]=[N-],1.54,-1.54 (inactive),-0.346 (inactive),0.0194 (inactive),3.79,1.15 (inactive),0.0225,1.66,1.12,0.0316
Cc1ccc(C(C)CC(O)C2C=CC3C(=O)N(Cc4ccccc4)C(=O)C3N2n2cnnc2)o1 (stereo not given),1.49,-3.19 (inactive),-2.84 (inactive),-0.829 (inactive),2.51,-1.56 (inactive),1.1,0.0433,1.09,0.778
C=CCC(OC(C)=O)[C@@H]1[C@@H](N(Cc2cccc3ccccc23)C(=O)Cc2ccc(F)cc2)c2cc(OCCCO)ccc2N1C(=O)Cc1ccc(OC)cc1 (stereo not given in full),-0.151,-1.18 (inactive),0.246 (inactive),-0.72 (inactive),-0.0743,0.802 (inactive),-0.0137,0.122,0.159,-0.309
COC(=O)[C@@]1(Cc2ccc(F)cc2)[C@H]2c3cc(C(=O)N(C)C)n(CCSCCO)c3C[C@H]2CN1C(=O)c1ccccc1,0.0793,0.125 (inactive),0.642 (inactive),-0.0109 (inactive),2.72,0.162 (inactive),0.0126,-0.443,0.229,-0.162
O=C1C2C=CC(C(O)c3ccccn3)N(Nc3ccccc3)C2C(=O)N1c1ccccc1 (stereo not given),0.207,0.756 (inactive),1.41 (inactive),0.391 (inactive),2.24,-0.917 (inactive),-0.0991,-0.292,-0.254,-0.108
COC(=O)[C@@]1(Cc2ccc(OC)cc2)[C@H]2c3cc(C(=O)N4CCCC4)n(CCc4ccc(O)c(OC)c4)c3C[C@H]2CN1C(=O)c1ccccc1,-1.53,0.525 (inactive),0.452 (inactive),0.0019 (inactive),2.6,-1.13 (inactive),0.128,-0.879,-0.56,0.0055
CCCCC(=C=CC[C@H](O)c1ccccc1OCCO)C[C@H](O)c1ccccn1,1.13,0.27 (inactive),-0.132 (inactive),0.0422 (inactive),0.0266,1.3 (inactive),-0.0699,0.939,0.0956,-0.179
COc1cccc(C[C@H]2C[C@@H](CO[Si](C(C)C)(C(C)C)C(C)C)N3C(=O)[C@]4(C(C)=O)O[C@]23[C@H]2C(=O)N(C)C(=O)[C@H]24)c1,1.49,0.481 (inactive),1.38 (inactive),1.25 (inactive),0.622,-1.11 (inactive),-0.0942,1,1.13,-0.0175
O=C(Nc1cc(Br)ccc1C(=O)NCc1cccc(O)c1)c1ccccc1,1.45,1.06 (inactive),-2.4 (inactive),0.537 (inactive),2.5,2.81 (inactive),-0.0291,-0.0072,0.275,-0.0947
C[N+](C)(C)CCCC[C@@H]1NC(=O)[C@@H]2C[C@H](C(=O)O)[C@H](c3cccc(OCCO)c3)N2C1=O,0.583,0.852 (inactive),-1.13 (inactive),0.167 (inactive),0.423,0.817 (inactive),-0.175,0.601,-0.78,-0.175
C=C(/C(=C/C[C@@H](OC(C)=O)c1ccccc1OCCO)c1cnc2ccccc2c1)C(C)C,1.4,-0.37 (inactive),-1.11 (inactive),-0.449 (inactive),0.885,0.575 (inactive),-0.178,1.2,0.646,-0.0439
COC(=O)[C@]1(Cc2ccccc2CN=[N+]=[N-])N=C(c2ccc(OCCCO)cc2)O[C@@H]1c1ccccc1CN=[N+]=[N-],0.921,-0.456 (inactive),-1.09 (inactive),33.5 (active),2,2.08 (inactive),0.111,0.435,-0.253,-0.0828
CN(C)CCCNC(=O)[C@@]1(Cc2ccccc2I)c2ccccc2C(=O)N(Cc2ccccc2Cl)[C@H]1c1ccc(CO)cc1,0.9,-0.531 (inactive),-19.8 (active),-2.99 (inactive),2.78,-1.7 (inactive),0.222,-0.819,-0.063,0.147
COC(=O)[C@@]1(Cc2ccc(F)cc2)[C@@H]2[C@@H](CC(=O)[C@H]2CC(=O)C(=O)N2CCCC2)CN1C(=O)c1ccccc1,1.27,0.347 (inactive),1.57 (inactive),3.52 (inactive),3.67,-0.708 (inactive),0.299,-0.413,1.03,0.147
COc1ccc(CCNC(=O)[C@@H]2c3ccccc3C(=O)N(Cc3ccccc3)[C@H]2c2ccc(CO)cc2)cc1,1.55,-1.34 (inactive),-0.586 (inactive),-0.332 (inactive),3.23,1.95 (inactive),0.06,0.107,0.233,-0.0978
O=C(O)[C@]1(CCS(=O)(=O)c2ccccc2)N=C(c2ccc(OCCCO)cc2)O[C@@H]1c1ccccc1,0.464,-0.15 (inactive),-2.3 (inactive),-0.961 (inactive),3.4,0.0201 (inactive),0.337,-0.116,-0.687,0.0021
CCC[C@@H]1C[C@@]1(CCC)[C@@H](NC(=O)c1cccs1)c1ccc(Cl)cc1,0.0333,-0.5 (inactive),-3.76 (inactive),-0.454 (inactive),1.4,0.102 (inactive),0.0395,-1.87,-0.118,-0.435
CC(C)CCC[C@@H](C)[C@H]1CC[C@@]2(C)C3=C(CC[C@]12C)[C@@]1(C)CC[C@H](OC(=O)c2ccc(N)cc2)C(C)(C)C1CC3 (stereo not given in full),0.68,-1.77 (inactive),-1 (inactive),-0.246 (inactive),-0.0362,2.78 (inactive),-0.19,0.434,0.614,-0.0238
O=C(O)[C@@]1(Cc2ccccc2)COC(c2ccc(OCCCO)cc2)=N1,-0.269,0.661 (inactive),1.01 (inactive),1.3 (inactive),2.64,0.598 (inactive),-0.0915,-0.66,-0.776,-0.229
C=CC[C@@]1(C(=O)NCC(O)CO)N=C(c2ccc(OCCCO)cc2)O[C@@H]1c1ccccc1 (stereo not given in full),1.4,-0.646 (inactive),-1.17 (inactive),-1.12 (inactive),3.12,0.727 (inactive),0.344,0.315,0.0815,0.168
